Test [1] in a line: ATG_GLI_CIS: Attagene CIS-FACTORIAL HepG2 Assay for human Zinc Finger Protein GLI1 (AID 2282945). Particulars: HepG2, Attagene cis-factorial reporter mRNA, GLI element; actives raise or lower the signal. The essentials: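 Bidirectional curve fits relative to DMSO, using reporter mRNA levels from RT-PCR plus capillary electrophoresis. Cells were HepG2 transiently carrying cis-regulated reporter constructs, harvested 24 h after dosing.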

Test [2] can be described thus: ATG_GRE_CIS: Attagene CIS-FACTORIAL HepG2 Assay for human Glucocorticoid Response Elements (GRE) (AID 2282947). The note with it: HepG2 GRE cis-reporter, Attagene multiplex mRNA; actives raise or lower the signal. The essentials: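 Reporter transcripts read by RT-PCR with capillary electrophoresis fluorescence after a 24 h chemical exposure of HepG2 cells transiently transfected with multiple cis-element reporter units. Gain or loss fitted against DMSO.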

The nature of test [3]: ATG_ISRE_CIS: Attagene CIS-FACTORIAL HepG2 Assay for human Interferon Regulatory Factor 1 (IRF1) binding to an Interferon-Stimulated Response Element (ISRE) (AID 2282948). The note with it: HepG2 ISRE cis-reporter (Attagene), mRNA transcription readout; actives raise or lower the signal. The essentials:
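Endogenous transcription factor activity read as reporter transcript abundance via RT-PCR and capillary electrophoresis. HepG2 cells transiently transfected, 24 h chemical exposure. Gain or loss fitted against DMSO baseline.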

The nature of test [4]: ATG_M_32_CIS: Attagene CIS-FACTORIAL HepG2 Assay for M32 Transcription Factor (Internal Marker) (AID 2282949).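 Further: background control marker of the multiplexed CIS panel rather than a real target.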 The note with it: HepG2 Attagene cis-factorial M32 reporter, mRNA; actives raise or lower the signal. The essentials: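 HepG2 human liver cells transiently transfected with cis-promoter-driven multiple reporter transcription units, dosed 24 h. Reporter mRNA quantified by RT-PCR, FAM-labelled primer extension, HpaI digest and capillary electrophoresis; bidirectional fit versus DMSO baseline.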

The nature of test [5]: ATG_M_06_CIS: Attagene CIS-FACTORIAL HepG2 Assay for M06 Transcription Factor (Internal Marker) (AID 2282950). Particulars: HepG2 Attagene CIS-FACTORIAL M06 internal marker reporter; actives raise or lower the signal. In a few lines: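 Measured 24 h post-dosing in transiently transfected HepG2 cells, this internal-marker endpoint reports reporter mRNA via RT-PCR with fluorescent primer extension and capillary electrophoresis. DMSO served as negative control and baseline for bidirectional fitting.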

Test [6] addresses Hypoxia-inducible factor 1-alpha (Homo sapiens) (UniProt Q16665). In words: ATG_HIF1a_CIS: Attagene CIS-FACTORIAL HepG2 Assay for human Hypoxia Inducible Factor 1 (HIF1A) (AID 2282951). Particulars: HepG2 Attagene cis-factorial HIF1a reporter transcription; actives raise or lower the signal. The essentials:
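Dosed 24 h, transfected HepG2 cells yielded total RNA whose reporter transcripts were RT-PCR-amplified and sized by capillary electrophoresis using fluorescent labelling; DMSO defined baseline, with gain and loss of signal both fitted.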

The target in test [7] is Hepatocyte nuclear factor 6 (Homo sapiens) (UniProt Q9UBC0). Put plainly: ATG_HNF6_CIS: Attagene CIS-FACTORIAL HepG2 Assay for human Hepatocyte Nuclear Factor 6 (HNF6) (AID 2282952). Particulars: HepG2 Attagene cis-factorial HNF6 reporter transcription; actives raise or lower the signal. In a few lines: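 Endogenous transcription factor activity in human HepG2 liver cells was captured through cis-regulated reporter constructs. After 24 h treatment, reporter mRNA was measured by RT-PCR with capillary electrophoresis, and activity was fitted in both directions relative to DMSO.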

Test [8] concerns the target Heat shock factor protein 1 (Homo sapiens) (UniProt Q00613). Put plainly: ATG_HSE_CIS: Attagene CIS-FACTORIAL HepG2 Assay for human Heat Shock Transcription Factor 1 (HSE) (AID 2282953). Particulars: HepG2 HSE cis-reporter, Attagene RNA transcription; actives raise or lower the signal. The essentials: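 Reporter mRNA induction in HepG2 is measured 24 h after dosing, using transiently transfected multiplexed cis-regulated reporter units. Signal comes from capillary electrophoresis of labelled RT-PCR products, with DMSO as negative control.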

The nature of test [9]: ATG_MRE_CIS: Attagene CIS-FACTORIAL HepG2 Assay for human Metal Responsive Element (MRE) (AID 2282954). Particulars: HepG2 MRE cis-reporter transcription, Attagene multiplex; actives raise or lower the signal. In a few lines: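 Endogenous MRE-dependent transcription read as reporter mRNA in transiently transfected human HepG2 cells at 24 h. RNA reverse-transcribed, PCR-amplified, labelled and resolved by capillary electrophoresis; gain or loss relative to DMSO.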

Test [10] in a line: ATG_PBREM_CIS: Attagene CIS-FACTORIAL HepG2 Assay for human Phenobarbital-responsive Enhancer Module (PBREM) (AID 2282955). The note with it: HepG2 PBREM cis-reporter, Attagene multiplexed transcription; actives raise or lower the signal. The essentials: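 Transfected liver-derived HepG2 cells exposed 24 h; PBREM reporter transcript quantified via RT-PCR and capillary electrophoresis, with activity in either direction referenced to DMSO.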

For test [11], the target named is Paired box protein Pax-6 (Homo sapiens) (UniProt P26367). In words: ATG_Pax6_CIS: Attagene CIS-FACTORIAL HepG2 Assay for human Paired Box 6 (PAX6) (AID 2282956). Particulars: HepG2 CIS-FACTORIAL PAX6 reporter transcription, RNA readout; actives raise or lower the signal. In a few lines:
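Read-out is reporter transcript level, measured by RT-PCR with fluorescent primer extension and capillary electrophoresis after 24 h dosing of transfected HepG2 cells. Activity in either direction fitted relative to DMSO control.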

A short description of test [12]: ATG_PPRE_CIS: Attagene CIS-FACTORIAL HepG2 Assay for human Peroxisome Proliferator-activated Response Element (PPRE) (AID 2282958). Particulars: HepG2 PPRE cis-element reporter, Attagene transcription factor profiling; actives raise or lower the signal. The essentials: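 Measured endpoint: PPRE-controlled reporter mRNA, detected by RT-PCR and capillary electrophoresis fluorescence, from transiently transfected HepG2 cells 24 h after dosing. Curves fitted in both directions using DMSO baseline.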

Test [13] can be described thus: ATG_RORE_CIS: Attagene CIS-FACTORIAL HepG2 Assay for human RAR-related Orphan Receptor Element (RORE) (AID 2282959). Particulars: HepG2 Attagene cis-factorial RORE reporter, mRNA; actives raise or lower the signal. In a few lines: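 Transiently transfected HepG2 reporter cells were treated 24 h. Reporter transcripts were detected by RT-PCR and capillary electrophoresis, with bidirectional fitting against DMSO.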

Test [14] in a line: ATG_Sox_CIS: Attagene CIS-FACTORIAL HepG2 Assay for human SRY-box transcription factor (SOX) (AID 2282960). The note with it: HepG2 Attagene cis-factorial SOX reporter, mRNA; actives raise or lower the signal. In a few lines:
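Gain- or loss-of-signal endpoint, fitted bidirectionally with DMSO as negative control. Based on reporter mRNA from transfected HepG2 cells harvested 24 h post-treatment and quantified via RT-PCR and capillary electrophoresis.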

In test [15] the target is Transcription factor Sp1 (Homo sapiens) (UniProt P08047). Put plainly: ATG_Sp1_CIS: Attagene CIS-FACTORIAL HepG2 Assay for human Specificity Protein 1 (Sp1) (AID 2282961). Particulars: HepG2 Sp1 cis-reporter transcription, actives raise or lower the signal. In a few lines: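 Endpoint reflects endogenous Sp1 transcriptional activity, not an exogenous fusion protein: HepG2 cells with transfected cis-regulated reporters, 24 h dosing, RT-PCR/capillary electrophoresis mRNA read-out, DMSO-normalised bidirectional fit.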

Test [16] is described as follows: ATG_SREBP_CIS: Attagene CIS-FACTORIAL HepG2 Assay for human Sterol Regulatory Element Binding (SREBP) (AID 2282962). The note with it: HepG2 Attagene cis-factorial SREBP reporter, mRNA; actives raise or lower the signal. The essentials: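 Endogenous SREBP activity read as cis-element-driven reporter transcript in transiently transfected HepG2, 24 h post-dosing; quantified via RT-PCR plus capillary electrophoresis of fluorescent fragments. Gain or loss of signal fitted relative to DMSO baseline.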

Test [17] concerns the target Signal transducer and activator of transcription 3 (Homo sapiens) (UniProt P40763). In words: ATG_STAT3_CIS: Attagene CIS-FACTORIAL HepG2 Assay for human Signal Transducer and Activator of Transcription 3 (STAT3) (AID 2282963). The note with it: HepG2, Attagene cis-factorial STAT3 reporter transcription; actives raise or lower the signal. In a few lines: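 Readout is reporter transcript quantified by RT-PCR and capillary electrophoresis, with 6-FAM primer extension and HpaI digestion. Total RNA is taken 24 h after dosing transiently transfected HepG2 carrying cis-regulated reporter units. Bidirectional fit against DMSO.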

Test [18] is described as follows: ATG_TA_CIS: Attagene CIS-FACTORIAL HepG2 Assay for human TA Basal Promoter (AID 2282964). Particulars: HepG2 Attagene CIS-factorial TA basal promoter reporter; actives raise or lower the signal. In a few lines: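 Cis-factorial format in HepG2: reporters report endogenous factors, not chimeric Gal4 fusions. After 24 h treatment, reporter transcripts were measured by RT-PCR-capillary electrophoresis fluorescence, analysed bidirectionally versus DMSO.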

A short description of test [19]: ATG_PXRE_CIS: Attagene CIS-FACTORIAL HepG2 Assay for human Pregnane X Receptor Element (PXRE) (AID 2282957). The note with it: HepG2 Attagene CIS-FACTORIAL PXRE reporter, mRNA; actives raise or lower the signal. In a few lines:
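Endogenous transcription factor activity in HepG2 was gauged through induction of reporter mRNA driven by a cis-regulating promoter element, sampled 24 h post-treatment. Activity was fitted in both directions against DMSO negative control.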

Test [20] has as its target Bile acid receptor (Homo sapiens) (UniProt Q96RI1). In words: ATG_IR1_CIS: Attagene CIS-FACTORIAL HepG2 Assay for human Nuclear Receptor Subfamily 1 Group H Member 4 (NR1H4), IR1 submotif (AID 2282946). Particulars: IR1 reporter transcription, actives raise or lower the signal. The essentials:
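HepG2 cells transiently transfected with multiplexed cis-element reporter units read endogenous transcription factor activity. After 24 h compound exposure, reporter mRNA was quantified by RT-PCR, fluorescent labelling, HpaI digestion and capillary electrophoresis; bidirectional fitting versus DMSO baseline.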

Several values for one entry are separate records, joined by “and”; a condition that tells them apart may be missing. Identical values can stand only once. More than one record can exist for a structure, and the calls need not agree. Activity calls are given as the source filed them. How the source made its calls: active means hit-call score of the fitted dose curve at least 0.9, where 1 is the maximum; inactive means score below 0.9.

Hypoxia-inducible factor 1-alpha (Homo sapiens), sequence (Q16665 whole entry, looked up): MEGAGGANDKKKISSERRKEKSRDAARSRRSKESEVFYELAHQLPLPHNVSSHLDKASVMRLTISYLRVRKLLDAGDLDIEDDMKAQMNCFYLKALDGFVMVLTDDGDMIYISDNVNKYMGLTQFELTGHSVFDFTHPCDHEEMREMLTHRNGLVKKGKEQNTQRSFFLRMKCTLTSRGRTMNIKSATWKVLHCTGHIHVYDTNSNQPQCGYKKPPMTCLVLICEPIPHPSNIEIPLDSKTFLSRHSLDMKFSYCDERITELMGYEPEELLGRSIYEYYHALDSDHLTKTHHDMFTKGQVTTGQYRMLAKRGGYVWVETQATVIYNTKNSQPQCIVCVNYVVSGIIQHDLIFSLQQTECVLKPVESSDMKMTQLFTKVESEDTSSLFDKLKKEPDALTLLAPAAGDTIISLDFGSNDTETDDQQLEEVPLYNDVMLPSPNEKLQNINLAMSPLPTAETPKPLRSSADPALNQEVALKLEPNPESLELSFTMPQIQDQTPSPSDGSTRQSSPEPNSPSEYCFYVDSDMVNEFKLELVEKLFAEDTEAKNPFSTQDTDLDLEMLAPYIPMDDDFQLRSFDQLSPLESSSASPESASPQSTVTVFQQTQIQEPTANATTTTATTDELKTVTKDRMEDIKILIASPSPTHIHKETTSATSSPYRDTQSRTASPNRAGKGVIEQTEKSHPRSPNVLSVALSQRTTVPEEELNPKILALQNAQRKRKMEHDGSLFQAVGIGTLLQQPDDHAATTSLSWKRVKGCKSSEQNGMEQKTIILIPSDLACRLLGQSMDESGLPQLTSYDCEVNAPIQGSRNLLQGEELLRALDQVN
Heat shock factor protein 1 (Homo sapiens), sequence (Q00613 whole entry, looked up): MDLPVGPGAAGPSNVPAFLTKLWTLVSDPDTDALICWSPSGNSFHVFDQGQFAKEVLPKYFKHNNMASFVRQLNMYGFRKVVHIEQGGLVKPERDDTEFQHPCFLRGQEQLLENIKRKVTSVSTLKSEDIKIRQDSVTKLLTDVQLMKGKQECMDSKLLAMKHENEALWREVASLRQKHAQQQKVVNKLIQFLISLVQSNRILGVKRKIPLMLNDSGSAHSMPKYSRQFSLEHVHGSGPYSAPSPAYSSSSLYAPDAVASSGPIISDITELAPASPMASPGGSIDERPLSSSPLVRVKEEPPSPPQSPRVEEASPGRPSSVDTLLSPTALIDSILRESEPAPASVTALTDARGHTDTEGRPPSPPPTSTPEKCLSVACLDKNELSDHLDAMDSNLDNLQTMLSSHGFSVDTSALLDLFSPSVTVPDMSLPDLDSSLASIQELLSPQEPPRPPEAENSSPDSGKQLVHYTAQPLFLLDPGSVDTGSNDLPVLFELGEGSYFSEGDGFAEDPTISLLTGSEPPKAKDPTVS
Hepatocyte nuclear factor 6 (Homo sapiens), sequence (Q9UBC0 whole entry, looked up): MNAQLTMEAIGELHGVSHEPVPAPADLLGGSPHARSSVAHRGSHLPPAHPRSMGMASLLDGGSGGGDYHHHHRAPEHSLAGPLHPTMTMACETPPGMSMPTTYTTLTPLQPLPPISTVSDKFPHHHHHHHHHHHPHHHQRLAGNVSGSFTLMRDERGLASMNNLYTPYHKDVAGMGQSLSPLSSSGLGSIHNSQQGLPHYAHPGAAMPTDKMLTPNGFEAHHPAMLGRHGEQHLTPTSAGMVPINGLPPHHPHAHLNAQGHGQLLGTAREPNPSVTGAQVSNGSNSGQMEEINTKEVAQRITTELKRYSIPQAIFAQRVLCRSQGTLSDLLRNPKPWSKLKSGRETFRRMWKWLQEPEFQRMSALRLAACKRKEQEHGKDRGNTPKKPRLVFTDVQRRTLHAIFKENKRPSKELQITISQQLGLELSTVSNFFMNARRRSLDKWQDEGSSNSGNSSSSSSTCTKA
Paired box protein Pax-6 (Homo sapiens), sequence (P26367 whole entry, looked up): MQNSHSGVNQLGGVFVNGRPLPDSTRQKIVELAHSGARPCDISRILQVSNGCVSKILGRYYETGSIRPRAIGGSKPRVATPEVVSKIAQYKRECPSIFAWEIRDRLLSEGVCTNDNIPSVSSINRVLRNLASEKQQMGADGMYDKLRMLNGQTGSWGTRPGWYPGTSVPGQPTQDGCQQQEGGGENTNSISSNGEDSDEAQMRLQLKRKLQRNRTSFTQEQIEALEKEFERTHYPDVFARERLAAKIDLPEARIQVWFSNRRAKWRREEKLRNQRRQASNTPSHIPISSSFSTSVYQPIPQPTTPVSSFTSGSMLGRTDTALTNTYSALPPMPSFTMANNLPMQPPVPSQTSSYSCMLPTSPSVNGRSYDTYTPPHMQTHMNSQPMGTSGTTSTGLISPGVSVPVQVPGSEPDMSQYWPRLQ
Signal transducer and activator of transcription 3 (Homo sapiens), sequence (P40763 whole entry, looked up): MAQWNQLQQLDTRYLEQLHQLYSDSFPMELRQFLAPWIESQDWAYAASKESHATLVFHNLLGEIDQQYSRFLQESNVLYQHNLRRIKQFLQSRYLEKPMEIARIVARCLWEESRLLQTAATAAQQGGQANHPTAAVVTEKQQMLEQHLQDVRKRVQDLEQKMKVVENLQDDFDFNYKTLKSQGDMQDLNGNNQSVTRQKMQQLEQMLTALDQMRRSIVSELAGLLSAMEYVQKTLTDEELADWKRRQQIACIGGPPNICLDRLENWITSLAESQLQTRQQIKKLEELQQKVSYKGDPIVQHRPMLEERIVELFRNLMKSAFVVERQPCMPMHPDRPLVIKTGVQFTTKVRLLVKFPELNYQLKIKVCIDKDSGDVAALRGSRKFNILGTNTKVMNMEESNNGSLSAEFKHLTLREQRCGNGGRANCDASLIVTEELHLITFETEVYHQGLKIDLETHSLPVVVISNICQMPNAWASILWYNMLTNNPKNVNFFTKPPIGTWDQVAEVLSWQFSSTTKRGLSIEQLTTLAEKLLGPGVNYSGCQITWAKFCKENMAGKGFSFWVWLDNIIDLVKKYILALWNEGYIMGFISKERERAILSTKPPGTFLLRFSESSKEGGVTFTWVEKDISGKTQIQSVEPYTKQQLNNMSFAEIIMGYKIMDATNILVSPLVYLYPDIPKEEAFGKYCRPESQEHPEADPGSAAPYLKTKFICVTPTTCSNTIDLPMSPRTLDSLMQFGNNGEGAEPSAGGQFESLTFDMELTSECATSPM
Transcription factor Sp1 (Homo sapiens), sequence (P08047 whole entry, looked up, the tested form may be a part): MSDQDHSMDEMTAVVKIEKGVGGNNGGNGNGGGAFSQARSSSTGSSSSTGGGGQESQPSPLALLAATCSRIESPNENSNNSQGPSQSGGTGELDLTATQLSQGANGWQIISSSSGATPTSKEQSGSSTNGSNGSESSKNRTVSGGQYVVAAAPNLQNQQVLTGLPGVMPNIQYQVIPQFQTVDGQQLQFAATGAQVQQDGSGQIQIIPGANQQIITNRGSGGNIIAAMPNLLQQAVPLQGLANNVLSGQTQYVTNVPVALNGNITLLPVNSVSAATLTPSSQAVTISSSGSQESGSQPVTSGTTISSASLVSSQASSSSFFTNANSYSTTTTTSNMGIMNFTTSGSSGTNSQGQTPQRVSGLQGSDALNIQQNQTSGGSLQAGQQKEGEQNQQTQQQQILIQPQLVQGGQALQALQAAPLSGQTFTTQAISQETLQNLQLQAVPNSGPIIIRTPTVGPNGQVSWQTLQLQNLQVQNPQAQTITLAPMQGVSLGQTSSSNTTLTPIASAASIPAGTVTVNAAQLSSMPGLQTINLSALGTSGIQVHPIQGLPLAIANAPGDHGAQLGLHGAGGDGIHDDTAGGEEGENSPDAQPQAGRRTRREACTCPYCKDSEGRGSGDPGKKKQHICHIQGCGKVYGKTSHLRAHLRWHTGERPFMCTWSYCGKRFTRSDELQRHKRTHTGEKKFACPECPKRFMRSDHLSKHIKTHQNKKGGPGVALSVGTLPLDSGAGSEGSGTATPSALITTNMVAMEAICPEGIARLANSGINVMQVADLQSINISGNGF
Bile acid receptor (Homo sapiens), sequence (Q96RI1 whole entry, looked up): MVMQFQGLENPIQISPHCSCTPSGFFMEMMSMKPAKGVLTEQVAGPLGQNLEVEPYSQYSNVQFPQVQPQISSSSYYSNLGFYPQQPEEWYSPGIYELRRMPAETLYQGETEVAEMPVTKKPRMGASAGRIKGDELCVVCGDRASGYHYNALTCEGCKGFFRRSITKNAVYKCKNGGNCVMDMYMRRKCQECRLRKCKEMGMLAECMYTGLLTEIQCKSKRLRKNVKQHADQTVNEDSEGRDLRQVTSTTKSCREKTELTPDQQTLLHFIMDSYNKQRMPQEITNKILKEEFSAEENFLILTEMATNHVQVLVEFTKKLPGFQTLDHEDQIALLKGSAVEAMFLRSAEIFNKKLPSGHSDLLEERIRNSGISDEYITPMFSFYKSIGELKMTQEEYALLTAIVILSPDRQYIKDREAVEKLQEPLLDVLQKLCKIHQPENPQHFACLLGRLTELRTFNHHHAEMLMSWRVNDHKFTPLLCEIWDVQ

On to `N[C@@H](Cc1cc(I)c(Oc2ccc(O)c(I)c2)c(I)c1)C(=O)O`, for which the molecule was classed as inactive in test [1], in test [2], in test [3], in test [4], in test [5] and in [6]. The outcome in test [7], in [8], in test [9], in test [10], in [11] and in test [12] was inactive. Besides, the outcome in test [13], in test [14], in test [15], in [16], in test [17] and in test [18] was inactive. Besides, the AC50 (as a rule, the concentration at which the activity in the assay is half-maximal) in [6] was 16.3 µM (active) and 19.5 µM (active) and 1.93 µM (active); in [8], 107 µM (active) and 160 µM (active); in test [9] it was 50.6 µM (active) and 23.7 µM (active) and 94 µM (active); in test [10] it was 24.4 µM (active); in test [12], 13 µM (active) and 22.3 µM (active).
As for `COC(=O)c1ccccc1C(=O)O`, the result in test [1], in [2], in test [3], in test [4], in [5] and in test [6] was inactive. Besides, the molecule was called inactive in [7], in test [8], in [9], in test [10], in test [11] and in [19]. For the same molecule, the call in test [12], in test [13], in test [14], in test [15], in test [16] and in test [17] was inactive. Moreover, the outcome in [18] was inactive.
On to `COc1nc(C)nc(NC(=O)NS(=O)(=O)c2ccccc2OCCCl)n1`, for which the half-maximal activity concentration (AC50) is 8.66 µM (active) in [20]; 34.2 µM (active) and 5.58 µM (active) in [19]. For the same molecule, the outcome in [20], in test [2], in test [3], in [4], in test [5] and in test [6] was inactive. The molecule was classed as inactive in test [7], in test [8], in test [9], in test [10], in [11] and in test [12]. Moreover, the molecule was called inactive in test [13], in test [14], in [15], in [16], in test [17] and in test [18].

(Values after PubChem BioAssay (EPA / NIEHS).)
